HIF-2a block: HIF-2a inhibition; 786-0 RCC cells HIF-2a reporter, luciferase luminescence, overnight; inhibition, % at 18.8 µM; actives 0.72% (n = 360,000); AID 624352;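 active = inhibition of the luminescence signal of 40% or more relative to plate controls, in a single-dose primary screen at 18.75 µM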
HSP90 refold inh: HSP90 refolding inhibition in rabbit reticulocyte lysate; luciferase refolding luminescence, 3 h; actives 0.91% (n = 290,000); inhibition, % at 5.6 µM; AID 1789;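 active = inhibition above the screen-wide mean plus 3 SD, computed separately per campaign, cut at about 16% in these data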;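 also: inhibitors lower the luminescence because luciferase stays unfolded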
TROY NFkB inh: inhibitors of TROY-dependent NF-kB signaling; inhibition, % at 10 µM; actives 0.98% (n = 360,000); Q293 LMP1-TROYcd NF-kB luciferase reporter, 4 h;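 active = compounds whose plate-normalised and pattern-corrected inhibition of the luciferase reporter signal at the single screening dose is 50% or more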
aSyn 5UTR inh: MLPCN primary screen, SNCA 5' untranslated region. alpha-synuclein 5'UTR reporter, inhibitor activity. inhibition, % (tested at 7.5 µM). actives 0.82% (n = 300,000). AID 1813; in the data active = inhibition above about 60%; inconclusive = no clear call, values can overlap the other calls;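 also: H4 neuroglioblastoma cells stably carrying SNCA 5'UTR luciferase fusion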
TWEAK-Fn14 inh: inhibitors of TWEAK-Fn14 interaction signaling; inhibition, % at 10 µM; TWEAK-stimulated Fn14 reporter cells, luciferase luminescence, 8 h; actives 2% (n = 360,000); in the data active = inhibition above about 50%
C8 TRAIL sens: caspase-8 TRAIL sensitization; NB7+C8 cells + TRAIL, ATPlite viability luminescence; inhibition (viability loss, TRAIL sensitization), % at 10 µM; actives 1% (n = 360,000);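 active = compounds causing at least 50% loss of cell viability in the single-dose screen, relative to plate controls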
Mdm2-MdmX confirm: confirmation of inhibitors of human Mdm2/MdmX interaction, set 2; shares compounds with HIF-2a block; SaOS-2 split-luciferase Mdm2/MdmX complementation, luminescence; inhibition, % at 8 µM; actives 99% (n = 740);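 active = mean inhibition of the luminescence signal across two replicates at or above 26 percent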
HIF-2a inh conf: HIF-2a inhibition, single concentration confirmation; shares compounds with HIF-2a block; 786-0 RCC cells, HIF-2a luciferase reporter luminescence, overnight; inhibition, % at 18.8 µM; actives 56% (n = 1,800);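 active = mean inhibition across four replicates of at least 40 percent at the single tested concentration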
HIF-1a cs: counter-screen for HIF-2a inhibitors: HIF-1a inhibition in MiaPaCa-2 cells; MiaPaCa-2 HIF-1a luciferase reporter, desferoxamine, overnight; actives 72% (n = 1,800); shares compounds with HIF-2a block; inhibition, % at 18.8 µM;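 active = mean inhibition of the reporter signal across four replicates at the single tested dose of 50% or more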
A number is an active result; n = inactive; u = inconclusive; x = no result given. Compounds with a hit are over-represented: about 3.9% of the library has one in this group of screens.

SMILES | HIF-2a block | HSP90 refold inh | TROY NFkB inh | aSyn 5UTR inh | TWEAK-Fn14 inh | C8 TRAIL sens | HIF-2a inh conf | HIF-1a cs | others
CCCS(=O)(=O)NC(=O)C1(C)CCN(C(=O)c2oc3ccccc3c2C)C1 (stereo not drawn) | n | x | n | x | n | n | x | x
CC1(C)C(=O)Nc2ccccc2N1C(=O)Cn1ncc(Cl)c(Cl)c1=O | n | n | n | n | n | n | x | x | Mdm2-MdmX confirm=57.8
Cc1ccccc1OCC(O)CNC1CCC(NCC(O)COc2ccccc2C)CC1 (stereo not drawn) | 93 | n | n | 99 | n | 93 | n | 105 | Mdm2-MdmX confirm=103
Cc1nc(SCc2ccc(C(=O)O)cc2)nc2c1CCCC2 | 82 | n | n | n | n | n | 89 | 62
Cc1ccc(S(=O)(=O)N2CCCCC2)cc1NC(=O)COC(=O)c1ccc(=O)[nH]c1 | n | x | n | x | n | n | x | x
Cc1ccc(Nc2c(-c3ccccn3)nc3ccc(C)cn23)cc1 | n | n | n | n | n | n | x | x | Mdm2-MdmX confirm=86
COc1ccc(C)cc1S(=O)(=O)N1CCC(C(=O)NCCC2=CCCCC2)CC1 | n | n | n | n | n | n | x | x
COC(=O)c1cc(=O)n(Cc2ccc(F)cc2)c(=Nc2ccccc2)s1 | 53.1 | n | n | n | n | n | n | n
Nc1cc2ccncc2c2ccccc12 | n | n | 57 | n | 83 | n | x | x | Mdm2-MdmX confirm=90
C=C1C(=O)O[C@H]2C[C@H]1[C@@H](OC(C)=O)C/C(C)=C/CC/C(C)=C\CC[C@]2(C)O | 94.4 | x | n | x | 86.2 | n | 96.2 | 105.4
COc1ccc(CCNS(=O)(=O)c2ccc(N3CCCC3=O)cc2)cc1 | n | n | n | n | n | n | x | x
CCc1nc(Nc2ccncc2)c2oc3ccccc3c2n1 | 47.4 | n | n | n | n | n | n | 81.9
COc1cc(NS(C)(=O)=O)ccc1Nc1c2ccccc2nc2ccccc12 | 55 | x | n | x | n | n | x | x | Mdm2-MdmX confirm=98
CCOc1ccc(-c2ccc(SCc3ccccn3)nn2)cc1 | n | n | n | n | n | n | x | x
CCOC(=O)C1(C)CCCCCN1C(=O)c1ccc(OC)cc1 (stereo not drawn) | n | x | n | x | n | n | x | x
CS(=O)(=O)Nc1cccc(NC(=O)c2cccc3c(-c4cccnc4)coc23)c1 | n | x | n | x | n | n | x | x
CCC1CCCCN1S(=O)(=O)c1ccc(NC(=O)c2nc(S(C)(=O)=O)ncc2Cl)cc1 (stereo not drawn) | 75.4 | n | 83.3 | n | 77.3 | 92.5 | 100.2 | 100.7
CC(C)n1c(=O)c2ccccc2n1Cc1cn(Cc2cccnc2)nn1 | n | x | n | x | n | n | x | x
COc1ccc(NC(=O)c2ccc3c(=O)n(-c4ccc(OC)cc4OC)c(=S)[nH]c3c2)c(OC)c1 | n | n | n | n | n | n | x | x
CCCC#Cc1ccc2c(c1)O[C@H](CN(C)C(=O)CC1CC1)[C@H](C)CN([C@@H](C)CO)S2(=O)=O | n | x | n | x | n | n | x | x
CC(=O)n1cc(N(C(=O)CCl)c2ccc(C)cc2)c2ccccc21 | 56 | n | n | 89 | 56 | 95 | x | x | Mdm2-MdmX confirm=103
O=c1c(Cl)c(Cl)cnn1Cc1ccccc1Cl | x | n | x | n | x | x | x | x
COc1ccc2cc3cc(C(=O)Nc4ccc5c(c4)OCCO5)oc3nc2c1 | n | n | n | n | n | n | x | x
N#Cc1c(NC(=O)CCCC(=O)O)sc2c1CCCCC2 | 63 | n | n | 90 | n | n | 67 | n
N#Cc1c(NC(=O)CSc2ncn[nH]2)sc2c1CCCC2 | 90 | n | n | 84 | 81 | n | 94 | 71
SMILES | HIF-2a block | HSP90 refold inh | TROY NFkB inh | aSyn 5UTR inh | TWEAK-Fn14 inh | C8 TRAIL sens | HIF-2a inh conf | HIF-1a cs | others
CC(CS(=O)(=O)c1ccc2ccccc2c1)N1CCN(C2CCCCC2)CC1 (stereo not drawn) | x | n | x | x | x | x | x | x
COc1ccc(-c2cn[nH]c2-c2ccc(OCc3ccccc3)cc2O)cc1 | n | n | n | n | 63 | n | x | x | Mdm2-MdmX confirm=90
Cc1noc2ncnc(Sc3c(Cl)cccc3Cl)c12 | 43 | n | 57 | n | n | n | n | 95
CCS(=O)(=O)c1ncc(Cl)c(C(=O)Nc2ccc(C)cc2)n1 | 91.6 | n | 67.0 | n | 89.8 | 84.1 | 97.3 | 72.3 | Mdm2-MdmX confirm=101.2
O=C1C(c2ccccc2)=NCCN1C(c1ccc(F)cc1)c1nc2ccccc2[nH]1 (stereo not drawn) | n | x | n | x | n | n | x | x
Cc1nn(Cc2ccc(Cl)cc2Cl)c(C)c1NC(=O)CCl | n | n | n | n | n | 90 | x | x | Mdm2-MdmX confirm=103
COc1ccc2cc(CNCCOCCOCCNCc3ccc4cc(OC)ccc4c3)ccc2c1 | 88 | x | 58 | x | n | 88 | n | n
CCOc1ccc(S(=O)(=O)N2CCC(C(=O)Nc3ccccc3N3CCCC3)CC2)cc1 | n | x | n | x | n | n | x | x
Cc1ccc(NC(=O)COC(=O)C2=COCCO2)c([N+](=O)[O-])c1 | n | n | n | n | n | n | x | x
COc1cccc(-c2cccc3c2NC(=O)C3(C)Cc2ccccc2F)c1 (stereo not drawn) | n | x | n | x | n | n | x | x
CCOc1ccc(CNC(=O)C2CCN(c3nnc(C)c4c(C)n(-c5ccc(C)cc5)nc34)CC2)cc1 | 69 | n | n | n | n | n | n | n
O=C1C=C(Nc2ccccc2C(=O)O)c2ccccc2C1=O | n | n | n | n | n | n | x | x
CCCCn1nnnc1C(c1ccc(OC)cc1)N1CCN(C/C=C/c2ccccc2)CC1 (stereo not drawn) | n | x | n | x | n | n | x | x
COc1cc(/C=C/C(=O)c2ccc(C)cc2)ccc1OCC#N | 86 | n | n | n | 87 | n | n | 102
Cc1cc(NC(=O)c2ccc(S(=O)(=O)N3CCOCC3)cc2)nc2c1c(=O)oc1ccccc12 | x | n | x | n | x | x | x | x
CC(C)CNC(=O)c1cccc2c(-c3cccc(C(N)=O)c3)coc12 | n | x | n | x | n | n | x | x
COc1ccc(C)c2sc(=NC(=O)c3ccccc3)n(C)c12 | n | n | n | n | n | n | x | x
CCCCS(=O)(=O)/C=C\C=C/S(=O)(=O)CCCC | 93 | n | n | n | 79 | n | x | x | Mdm2-MdmX confirm=102
CCOc1ccccc1CNC(=O)C1CCN(c2nnc(C)c3c(C)n(-c4ccc(C)cc4)nc23)CC1 | 71 | n | n | 78 | n | 71 | 51 | 98
CN(C)S(=O)(=O)c1cccc(NC(=O)COc2ccccc2C(=O)NCc2ccccc2)c1 | n | x | n | x | n | n | x | x
Cc1ccc(NC(=O)CCC(=O)N/N=C/c2ccc([N+](=O)[O-])o2)cc1C | n | n | n | n | n | n | x | x

Assay outcomes from PubChem.
